Experimental findings from PubChem BioAssay are described below.

Values without a mark were called inactive. For some of these results: Results with a measured potency or affinity are listed apart. Activity calls are given as the source filed them. Unless noted, the rule behind the calls is not given here.

Experiment [1] in a line: antimalarial activity against Dd2 strain (AID 2302;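 active = growth inhibition above 50% at the single 2 µM test dose, taken to imply half-maximal potency below 2 µM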;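 note: 0% = DMSO untreated growth and 100% = chloroquine plus artemisinin killed control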). The settings on record: P. falciparum Dd2 in RBCs, LDH growth readout, 72 h; at 2 µM; hits give high values.
Experiment [2] can be described thus: human hepatoma cell viability loss – ATP luminescence, cytotoxicity control for P. falciparum antimalarial project, primary screen (AID 2303;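 active = inhibition above 50%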;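 note: 0% = DMSO wells and 100% = digitonin-killed cells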). The settings on record: HepG2 viability, 24-48 h, at 10 µM, hits give high values.
For experiment [3], the target named is L-lactate dehydrogenase (Plasmodium falciparum (isolate CDC / Honduras)) (UniProt Q27743). Put plainly: PfLDH activity inhibition – cell lysate, 3D7 strain, counter-screen for P. falciparum growth inhibition project (AID 2304).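 Note: 0% = vehicle and 100% = reference inhibitor.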 The note with it: P. falciparum 3D7 crude extract, LDH APAD/NBT absorbance; at 2 µM; hits give high values. A general note: A counterscreen serves to expose hits that act by an unwanted route or on another target.

Experiment [4] is described as follows: inhibition of 3D7 malaria parasite growth – strain 3D7 (AID 2306).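 Note: 0% = DMSO wells and 100% = chloroquine plus artemisinin control wells.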 The note with it: P. falciparum 3D7 erythrocytic growth, LDH absorbance, 72 h; at 2 µM; hits give high values.
The target of experiment [5] is Calcium-dependent protein kinase 1 (Plasmodium falciparum (isolate 3D7)) (UniProt P62344). Put plainly: PfCDPK1 kinase inhibitors, biochemical, TCAMS library (AID 1159585; cut-off not given, nearly all actives have IC50 up to about 0.98 µM;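 note: inhibitors leave more ATP so luminescence rises with inhibition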). The note with it: recombinant PfCDPK1, Kinase-Glo ATP depletion luminescence.
For experiment [6], the target named is Plasmodium falciparum protein kinase 6 (PK6, PF3D7_1337100) (UniProt Q8IDW1). The experiment can be described thus: PfPK6 kinase inhibitors, biochemical, TCAMS library (AID 1159586). The settings on record: recombinant PfPK6, Kinase-Glo ATP depletion luminescence. Background: Kinase-Glo reads ATP consumption through a luciferase reaction.
The target of experiment [7] is Protein kinase 7 (PK7), Plasmodium falciparum 3D7 (PF3D7_0213400) (UniProt Q7YTF7). Put plainly: inhibition of Plasmodium PK7 catalytic activity – biochemical, TCAMS antimalarial set, Kinase-Glo luminescence (AID 1159587). The note with it: recombinant PfPK7, Kinase-Glo ATP depletion luminescence.
Experiment [8] deals with Calcium-dependent protein kinase 4 (Plasmodium falciparum (isolate 3D7)) (UniProt Q8IBS5). The experiment can be described thus: PfCDPK4 kinase inhibitors, biochemical, TCAMS library (AID 1159588; cut-off not given, nearly all actives have IC50 up to about 0.91 µM). The note with it: recombinant PfCDPK4, Kinase-Glo ATP depletion luminescence.
Chain of Calcium-dependent protein kinase 4 (Plasmodium falciparum (isolate 3D7)) (Q8IBS5 whole entry, looked up): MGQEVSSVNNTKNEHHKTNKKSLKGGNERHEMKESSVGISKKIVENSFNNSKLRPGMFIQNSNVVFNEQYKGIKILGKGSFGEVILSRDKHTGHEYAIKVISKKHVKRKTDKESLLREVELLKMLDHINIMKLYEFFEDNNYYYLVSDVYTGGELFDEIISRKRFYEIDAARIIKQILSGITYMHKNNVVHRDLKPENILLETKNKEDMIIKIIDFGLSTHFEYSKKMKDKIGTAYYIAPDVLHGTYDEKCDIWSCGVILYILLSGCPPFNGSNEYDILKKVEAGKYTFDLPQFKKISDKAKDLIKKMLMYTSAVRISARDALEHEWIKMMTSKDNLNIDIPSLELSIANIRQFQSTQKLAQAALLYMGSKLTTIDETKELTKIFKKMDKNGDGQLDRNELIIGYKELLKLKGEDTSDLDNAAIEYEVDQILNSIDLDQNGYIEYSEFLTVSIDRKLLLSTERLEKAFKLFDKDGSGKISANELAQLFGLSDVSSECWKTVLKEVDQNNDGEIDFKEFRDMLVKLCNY

Chain of Protein kinase 7 (PK7), Plasmodium falciparum 3D7 (PF3D7_0213400) (Q7YTF7 1-343): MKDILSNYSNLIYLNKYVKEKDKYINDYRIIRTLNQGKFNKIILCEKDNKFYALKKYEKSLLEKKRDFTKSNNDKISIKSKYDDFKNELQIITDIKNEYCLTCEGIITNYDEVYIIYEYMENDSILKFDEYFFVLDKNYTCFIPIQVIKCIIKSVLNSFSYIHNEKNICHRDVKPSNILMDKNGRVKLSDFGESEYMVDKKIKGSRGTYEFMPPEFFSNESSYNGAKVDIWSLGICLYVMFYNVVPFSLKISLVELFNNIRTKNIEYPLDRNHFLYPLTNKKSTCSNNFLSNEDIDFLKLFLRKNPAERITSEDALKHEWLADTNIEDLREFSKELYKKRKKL
Chain of L-lactate dehydrogenase (Plasmodium falciparum (isolate CDC / Honduras)) (Q27743 whole entry, looked up): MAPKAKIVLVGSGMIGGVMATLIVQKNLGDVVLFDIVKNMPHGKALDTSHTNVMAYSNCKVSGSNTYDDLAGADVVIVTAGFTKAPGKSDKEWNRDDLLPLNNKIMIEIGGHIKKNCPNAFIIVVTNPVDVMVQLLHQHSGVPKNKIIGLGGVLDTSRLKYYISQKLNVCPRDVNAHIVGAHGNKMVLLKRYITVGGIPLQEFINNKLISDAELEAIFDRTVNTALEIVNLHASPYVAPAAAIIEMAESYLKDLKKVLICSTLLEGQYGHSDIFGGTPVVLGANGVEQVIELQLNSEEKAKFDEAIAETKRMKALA
Chain of Calcium-dependent protein kinase 1 (Plasmodium falciparum (isolate 3D7)) (P62344 whole entry, looked up): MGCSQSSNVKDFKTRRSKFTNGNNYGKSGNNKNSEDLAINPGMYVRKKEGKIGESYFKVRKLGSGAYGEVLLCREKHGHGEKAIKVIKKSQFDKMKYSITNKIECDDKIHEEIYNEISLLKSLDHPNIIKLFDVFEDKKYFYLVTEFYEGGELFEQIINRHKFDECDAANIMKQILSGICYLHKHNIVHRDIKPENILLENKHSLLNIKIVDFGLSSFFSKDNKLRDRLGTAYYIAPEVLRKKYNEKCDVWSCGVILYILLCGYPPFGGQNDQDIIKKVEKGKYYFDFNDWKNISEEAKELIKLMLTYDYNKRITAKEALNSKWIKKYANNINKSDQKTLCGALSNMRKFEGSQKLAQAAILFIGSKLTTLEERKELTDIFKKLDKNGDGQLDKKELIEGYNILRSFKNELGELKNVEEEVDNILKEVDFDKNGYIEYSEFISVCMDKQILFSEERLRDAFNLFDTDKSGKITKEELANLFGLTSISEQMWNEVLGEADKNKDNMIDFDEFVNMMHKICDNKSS
Chain of Plasmodium falciparum protein kinase 6 (PK6, PF3D7_1337100) (Q8IDW1 1-305): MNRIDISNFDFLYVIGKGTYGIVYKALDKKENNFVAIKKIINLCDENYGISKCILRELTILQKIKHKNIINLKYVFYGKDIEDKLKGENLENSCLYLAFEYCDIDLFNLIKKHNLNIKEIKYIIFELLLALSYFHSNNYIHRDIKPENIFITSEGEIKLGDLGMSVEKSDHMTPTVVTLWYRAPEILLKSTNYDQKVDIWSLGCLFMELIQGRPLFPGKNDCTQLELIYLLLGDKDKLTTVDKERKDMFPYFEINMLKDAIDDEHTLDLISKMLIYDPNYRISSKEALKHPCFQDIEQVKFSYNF

In the case of `Cn1c(N)c(C(=O)CSc2ncc(-c3ccc(F)cc3)n2Cc2ccccc2)c(=O)n(C)c1=O`, the figures for the growth inhibition in experiment [1] and in experiment [4] were 66% (active) and 88% (active), respectively. Further, the inhibition in experiment [2] was 11%; in experiment [3], 1%. Moreover, the result in experiment [5], in experiment [6], in experiment [7] and in experiment [8] was inactive.

With `CN(CC(=O)Nc1ccc(F)cc1)C(=O)c1ccc(-c2ccc(F)cc2)o1`, the growth inhibition was 84% (active) in experiment [1] and 89% (active) in experiment [4]. Further, the inhibition in experiment [2] is 3%; in experiment [3], -2%. Further, the outcome in experiment [5], in experiment [6], in experiment [7] and in experiment [8] was inactive.

Take `CNC(=O)c1cc(F)c(F)cc1Nc1nc(Nc2cccc(CS(C)(=O)=O)c2)ncc1Cl`: the growth inhibition in experiment [1] is 90% (active); in experiment [4] it was 91% (active). Besides, the figures for the inhibition in experiment [2] and in experiment [3] were 52% (active) and 3%, respectively. The result in experiment [5], in experiment [6], in experiment [7] and in experiment [8] was inactive.

As to `O=C(NCCc1ccc(Cl)c(Cl)c1)[C@@H]1CCCN1C(=O)c1ccc(O)c(-c2cccc(C(F)(F)F)c2)c1`, the growth inhibition was 82% (active) in experiment [1] and 97% (active) in experiment [4]. Also, the inhibition in experiment [2] is 0%; in experiment [3], -7%. For the same molecule, the result in experiment [5], in experiment [6], in experiment [7] and in experiment [8] was inactive.

For the molecule `CC(C)(C)c1ccc(NC(=O)c2cccc(CN3CCCN(Cc4cccc(O)c4)CC3)c2)cc1`, the growth inhibition in experiment [1] was 69% (active); in experiment [4], 101% (active). Further, the values for the inhibition in experiment [2] and in experiment [3] were 97% (active) and 4%, respectively. For the same molecule, the outcome in experiment [5], in experiment [6], in experiment [7] and in experiment [8] was inactive.

With `Nc1ncc(-c2ccsc2)cc1-c1nc2ccccc2[nH]1`, the growth inhibition was 8% in experiment [1] and 99% (active) in experiment [4]. Moreover, the inhibition in experiment [2] is 33%; in experiment [3], -2%. In addition, the result in experiment [5], in experiment [6], in experiment [7] and in experiment [8] was inactive.

On to `COc1ccc(CNc2ncnc3c2[nH]c2ccc(F)cc23)cc1`, for which the growth inhibition is 71% (active) in experiment [1] and 93% (active) in experiment [4]. In addition, the inhibition in experiment [2] was 38%; in experiment [3] it was -3%. Further, the result in experiment [5], in experiment [6], in experiment [7] and in experiment [8] was inactive.

Regarding `N#Cc1ccc(CN2CCC(Oc3ccc(NC(=O)c4ccccc4)cc3Cl)CC2)cc1`, the growth inhibition was 65% (active) in experiment [1] and 84% (active) in experiment [4]. In addition, the values for the inhibition in experiment [2] and in experiment [3] were 21% and 1%, respectively. Besides, the outcome in experiment [5], in experiment [6], in experiment [7] and in experiment [8] was inactive.

Turning to `CCOc1cccc(C(=O)Nc2cccc(CN3CCCN(Cc4cccc(O)c4)CC3)c2)c1`, the values for the growth inhibition in experiment [1] and in experiment [4] were 18% and 85% (active), respectively. In addition, the inhibition is 17% in experiment [2] and -3% in experiment [3]. Further, the result in experiment [5], in experiment [6], in experiment [7] and in experiment [8] was inactive.

Turning to `C[C@H](Nc1nc(C(Oc2ccccc2)c2ccccc2)nc2[nH]ncc12)c1ccccc1` (stereo not given in full), the growth inhibition in experiment [1] was 56% (active); in experiment [4] it was 100% (active). The inhibition is 15% in experiment [2] and -5% in experiment [3]. Besides, the outcome in experiment [5], in experiment [6], in experiment [7] and in experiment [8] was inactive.

Consider `CC(C)c1ccc2oc(-c3ccc(NC(=O)c4ccc([N+](=O)[O-])o4)cc3)nc2c1`, for which the growth inhibition is 95% (active) in experiment [1] and 100% (active) in experiment [4]. Moreover, the inhibition in experiment [2] is 99% (active); in experiment [3] it was 6%. Besides, the outcome in experiment [5], in experiment [6], in experiment [7] and in experiment [8] was inactive.

`COc1ccc(/C=C/C(=O)NCCCCCN2CCC(c3c[nH]c4ccccc34)CC2)cc1O`: the growth inhibition in experiment [1] was 1%; in experiment [4], 91% (active). For the same molecule, the inhibition in experiment [2] was 9%; in experiment [3], -5%. The result in experiment [5], in experiment [6], in experiment [7] and in experiment [8] was inactive.

As to `Cc1ccc(C)c(NC(=O)CC2C(=O)N(c3ccccc3)C(=S)N2Cc2ccco2)c1` (stereo not given), the growth inhibition in experiment [1] is 99% (active); in experiment [4], 101% (active). Moreover, the inhibition in experiment [2] is 9%; in experiment [3], -1%. For the same molecule, the outcome in experiment [5], in experiment [6], in experiment [7] and in experiment [8] was inactive.

Turning to `CCC(C)NCc1c(O)ccc2c(CNC(C)CC)c(O)ccc12` (stereo not given), the growth inhibition in experiment [1] is 31%; in experiment [4], 100% (active). Further, the inhibition is 14% in experiment [2] and 2% in experiment [3]. Further, the outcome in experiment [5], in experiment [6], in experiment [7] and in experiment [8] was inactive.

In the case of `COC(=O)c1sc2ccccc2c1NC(=O)c1ccc(C)c(C)c1`, the growth inhibition was 48% in experiment [1] and 88% (active) in experiment [4]. For the same molecule, the inhibition in experiment [2] was 4%; in experiment [3], -7%. Further, the outcome in experiment [5], in experiment [6], in experiment [7] and in experiment [8] was inactive.

Turning to `Clc1ccccc1OCc1ccccn1`, the growth inhibition was 2% in experiment [1] and 85% (active) in experiment [4]. In addition, the inhibition was 2% in experiment [2] and -3% in experiment [3]. Moreover, the outcome in experiment [5], in experiment [6], in experiment [7] and in experiment [8] was inactive.

In the case of `CCNc1cc(C)nc(Nc2ccc(NC(=O)c3ccccc3Br)cc2)n1`, the growth inhibition in experiment [1] is 56% (active); in experiment [4], 100% (active). Besides, the results for the inhibition in experiment [2] and in experiment [3] were 46% and -3%, respectively. Besides, the outcome in experiment [5], in experiment [6], in experiment [7] and in experiment [8] was inactive.

Turning to `C[C@H](Cc1ccc(C(=O)OC(c2ccccc2)c2ccccc2)cc1)NC[C@H](O)c1ccccc1`, the results for the growth inhibition in experiment [1] and in experiment [4] were 98% (active) and 100% (active), respectively. For the same molecule, the inhibition in experiment [2] was 83% (active); in experiment [3] it was -3%. In addition, the result in experiment [5], in experiment [6], in experiment [7] and in experiment [8] was inactive.

As for `CC(Cc1ccc(NC(=O)c2ccc(CNCCc3ccccc3)cc2)cc1)NCCc1cccc(Cl)c1` (stereo not given), the growth inhibition in experiment [1] is 99% (active); in experiment [4], 100% (active). Moreover, the figures for the inhibition in experiment [2] and in experiment [3] were 100% (active) and 0%, respectively. Also, the outcome in experiment [5], in experiment [6], in experiment [7] and in experiment [8] was inactive.

Consider `CCCCNCC(O)COc1ccccc1-c1ccc(N/N=C/c2cccc3ccccc23)nn1` (stereo not given), for which the growth inhibition in experiment [1] is 8%; in experiment [4] it was 99% (active). Also, the inhibition in experiment [2] is 38%; in experiment [3] it was -4%. The outcome in experiment [5], in experiment [6], in experiment [7] and in experiment [8] was inactive.

What is called inhibition is the relative decrease from the control value, in per cent.
